Experimental data as given in PubChem BioAssay.
Activity calls are given as the source filed them.

How the values were obtained:
[1] = system: PRMT1 (protein arginine N-methyltransferase 1); assay: small molecules binding arginine methyltransferase PRMT1 – biochemical, small-molecule microarray, 635 nm fluorescence, primary screen (AID 1088); details: higher = more signal;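 further: binding of Prmt1 protein to compounds spotted on small-molecule microarray slides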
[2] = growth effects on S. cerevisiae YJM789 – YJM789 clinical isolate, OD600, 24 h, basal, primary screen (AID 1089); details: higher = more signal, called active from +8 up or from −8 down;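 further: growth of clinical yeast isolate S. cerevisiae YJM 789 seeded 1000 cells per well; test concentration not given here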
[3] = S. pombe growth modifiers, basal conditions – strain 972, OD600, 24 h, no modulator, primary screen (AID 1090);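 further: basal condition with compound alone and no growth modifier present; test concentration not given here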; details: S. pombe 972 growth, higher = more signal, called active from +8 up or from −8 down
[4] = budding yeast growth modifiers under rapamycin – strain BY4716, OD600, 96 h, primary screen (AID 1091); further: test concentration not given here; details: S. cerevisiae BY4716 + rapamycin, higher = more signal, called active from +8 up or from −8 down
[5] = molecular target: Torsin-1A-interacting protein 2 (Homo sapiens) (UniProt Q8NFQ8); assay: small molecules binding lysate-expressed LULL1 – cell lysate, human LULL1 lysate, 635/667 nm fluorescence, primary screen (AID 1092); details: small-molecule microarray, hLULL1 lysate binding, 635 nm fluorescence; higher = more signal;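 further: probe is lysate of COS7 cells overexpressing human LULL1; score merges per-feature 667 nm fluorescence with signal-to-noise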
Chain of Torsin-1A-interacting protein 2 (Homo sapiens) (Q8NFQ8 whole entry, looked up): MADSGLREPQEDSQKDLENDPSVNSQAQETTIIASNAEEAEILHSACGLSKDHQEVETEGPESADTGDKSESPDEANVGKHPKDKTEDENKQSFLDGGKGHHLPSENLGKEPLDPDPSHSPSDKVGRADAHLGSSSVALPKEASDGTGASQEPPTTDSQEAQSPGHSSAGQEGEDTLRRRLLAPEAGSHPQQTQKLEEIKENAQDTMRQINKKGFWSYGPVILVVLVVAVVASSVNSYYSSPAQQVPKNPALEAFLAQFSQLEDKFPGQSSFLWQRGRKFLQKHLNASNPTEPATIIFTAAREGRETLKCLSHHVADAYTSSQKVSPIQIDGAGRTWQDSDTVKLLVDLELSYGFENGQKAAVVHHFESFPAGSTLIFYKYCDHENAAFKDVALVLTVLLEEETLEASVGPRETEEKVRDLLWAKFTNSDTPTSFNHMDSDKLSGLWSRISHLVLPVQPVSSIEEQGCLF

[6] = optical density change of DRC41 E. coli – strain DRC41, OD650, 24 h, E. coli filamentation project, primary screen (AID 1093);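 further: MC1000 strain lacking acrAB efflux and sulA so SOS filamentation is blocked; test concentration not given here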; details: E. coli DRC41 growth, higher = more signal, called active from +8 up or from −8 down
[7] = probe aLefty2 binding to arrayed compounds – biochemical, biotinylated probe, 635/667 nm fluorescence, primary screen (AID 1094); details: small-molecule microarray, higher = more signal;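 further: score merges spot fluorescence near 667 nm with spot signal-to-noise ratio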
[8] = system: Noggin (protein binding on small-molecule microarray); assay: small molecules binding Noggin protein – biochemical, 635/667 nm fluorescence, primary screen (AID 1095); details: 635 nm fluorescence, higher = more signal;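 further: score merges 667 nm feature fluorescence with signal to noise over triplicate slides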
[9] = molecular target: Neurogenic locus notch homolog protein 3 (Homo sapiens) (UniProt Q9UM47); assay: small molecules binding NOTCH3 protein – biochemical, 635/667 nm fluorescence, primary screen (AID 1096); details: small-molecule microarray, 635 nm fluorescence, higher = more signal
Chain of Neurogenic locus notch homolog protein 3 (Homo sapiens) (Q9UM47 whole entry, looked up): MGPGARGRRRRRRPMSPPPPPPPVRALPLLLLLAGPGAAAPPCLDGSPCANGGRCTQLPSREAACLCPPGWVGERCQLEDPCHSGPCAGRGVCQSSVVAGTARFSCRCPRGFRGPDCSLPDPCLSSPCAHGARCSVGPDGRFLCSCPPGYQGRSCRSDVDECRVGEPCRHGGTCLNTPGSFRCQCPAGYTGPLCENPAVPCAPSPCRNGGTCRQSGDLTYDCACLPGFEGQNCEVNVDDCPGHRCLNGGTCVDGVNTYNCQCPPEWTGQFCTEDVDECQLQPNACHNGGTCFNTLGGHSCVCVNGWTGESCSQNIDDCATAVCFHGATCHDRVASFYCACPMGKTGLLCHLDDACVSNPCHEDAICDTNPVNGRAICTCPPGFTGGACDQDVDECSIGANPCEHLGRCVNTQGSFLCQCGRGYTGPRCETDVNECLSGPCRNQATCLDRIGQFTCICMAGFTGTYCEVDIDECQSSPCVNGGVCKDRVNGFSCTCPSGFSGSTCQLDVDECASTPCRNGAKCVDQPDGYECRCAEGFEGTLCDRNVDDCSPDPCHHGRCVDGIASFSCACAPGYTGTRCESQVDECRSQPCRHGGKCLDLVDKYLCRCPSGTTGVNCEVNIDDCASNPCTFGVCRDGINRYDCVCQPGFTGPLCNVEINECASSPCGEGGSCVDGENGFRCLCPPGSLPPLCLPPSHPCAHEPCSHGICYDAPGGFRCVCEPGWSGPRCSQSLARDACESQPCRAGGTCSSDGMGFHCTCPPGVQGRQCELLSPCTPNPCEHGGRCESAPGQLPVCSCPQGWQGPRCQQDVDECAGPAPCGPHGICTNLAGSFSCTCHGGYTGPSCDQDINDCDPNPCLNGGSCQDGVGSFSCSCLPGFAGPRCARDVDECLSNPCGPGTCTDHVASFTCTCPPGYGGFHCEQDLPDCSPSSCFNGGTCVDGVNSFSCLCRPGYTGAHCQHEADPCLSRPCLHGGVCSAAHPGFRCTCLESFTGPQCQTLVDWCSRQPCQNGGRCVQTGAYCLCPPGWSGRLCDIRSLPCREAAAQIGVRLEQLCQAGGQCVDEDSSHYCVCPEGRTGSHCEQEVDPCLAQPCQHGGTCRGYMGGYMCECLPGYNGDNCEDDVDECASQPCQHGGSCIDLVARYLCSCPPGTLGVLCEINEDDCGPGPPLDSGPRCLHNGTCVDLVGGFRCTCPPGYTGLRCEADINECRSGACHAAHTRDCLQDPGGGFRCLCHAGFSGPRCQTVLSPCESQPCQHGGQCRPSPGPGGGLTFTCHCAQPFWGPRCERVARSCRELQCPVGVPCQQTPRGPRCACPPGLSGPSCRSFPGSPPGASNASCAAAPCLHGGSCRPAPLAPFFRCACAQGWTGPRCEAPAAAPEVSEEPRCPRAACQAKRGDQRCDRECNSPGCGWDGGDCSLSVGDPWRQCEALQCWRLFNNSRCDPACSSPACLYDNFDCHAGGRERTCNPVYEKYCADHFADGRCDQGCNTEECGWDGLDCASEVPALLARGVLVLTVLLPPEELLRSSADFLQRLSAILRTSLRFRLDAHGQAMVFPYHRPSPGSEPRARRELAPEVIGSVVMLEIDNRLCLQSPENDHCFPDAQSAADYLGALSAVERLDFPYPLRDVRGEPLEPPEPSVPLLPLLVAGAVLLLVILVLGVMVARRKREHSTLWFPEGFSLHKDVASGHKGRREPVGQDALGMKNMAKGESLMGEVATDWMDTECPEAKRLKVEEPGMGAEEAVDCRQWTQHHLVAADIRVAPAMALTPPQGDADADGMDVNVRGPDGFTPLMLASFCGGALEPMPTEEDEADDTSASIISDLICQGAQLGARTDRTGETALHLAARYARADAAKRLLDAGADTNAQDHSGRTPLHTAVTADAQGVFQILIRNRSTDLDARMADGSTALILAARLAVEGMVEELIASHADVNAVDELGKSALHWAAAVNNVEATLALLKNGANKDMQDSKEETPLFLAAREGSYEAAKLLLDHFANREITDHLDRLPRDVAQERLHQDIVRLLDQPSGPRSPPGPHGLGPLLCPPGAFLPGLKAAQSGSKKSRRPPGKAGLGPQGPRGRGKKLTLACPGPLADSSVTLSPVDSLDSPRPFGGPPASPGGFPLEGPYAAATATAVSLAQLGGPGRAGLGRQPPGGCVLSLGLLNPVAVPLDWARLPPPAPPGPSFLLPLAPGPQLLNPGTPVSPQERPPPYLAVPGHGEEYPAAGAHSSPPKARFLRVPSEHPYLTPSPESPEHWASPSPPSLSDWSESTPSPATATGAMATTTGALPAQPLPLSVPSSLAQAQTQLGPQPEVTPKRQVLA

[10] = probe aEGFR binding to arrayed compounds – biochemical, biotinylated probe, 635/667 nm fluorescence, primary screen (AID 1097); details: small-molecule microarray, higher = more signal;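 further: probe is a biotinylated anti-EGFR antibody binding compounds printed on slides; score combines fluorescence near 667 nm and signal to noise of each spot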
[11] = system: Plasmodium falciparum Sir2 (PF13_0152, Sir2A); assay: Plasmodium falciparum Sir2A binding compounds – biochemical, small-molecule microarray, 635 nm fluorescence, primary screen (AID 1098); details: fluorescence 635 nm, higher = more signal;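 further: score merges spot fluorescence intensity with its signal-to-noise ratio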
[12] = probe aDKK1 binding to arrayed compounds – biochemical, biotinylated probe, 635/667 nm fluorescence, primary screen (AID 1099); details: small-molecule microarray, higher = more signal;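 further: score merges 667nm spot fluorescence with signal to noise across triplicate slides; reference of the scale not given here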
[13] = probe aCHRDL2 binding to arrayed compounds – biochemical, biotinylated probe, 635/667 nm fluorescence, primary screen (AID 1100); details: small-molecule microarray, higher = more signal
[14] = change in splice reporter luminescence, either direction, cell-based, HEK293, spliceosome inhibition project, primary screen (AID 1101); details: HEK293 splicing luciferase reporter, 24 h, higher = more signal, called active from +8 up or from −8 down;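 further: HEK293 cells carrying a splicing-competent luciferase reporter gene; test concentration not given here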
[15] = molecular target: Fibroblast growth factor 10 (Homo sapiens) (UniProt O15520); assay: compounds binding fibroblast growth factor 10 – biochemical, small-molecule microarray, 635 nm fluorescence, primary screen (AID 1102); details: FGF10 binding, fluorescence 635 nm, higher = more signal
Chain of Fibroblast growth factor 10 (Homo sapiens) (O15520 whole entry, looked up): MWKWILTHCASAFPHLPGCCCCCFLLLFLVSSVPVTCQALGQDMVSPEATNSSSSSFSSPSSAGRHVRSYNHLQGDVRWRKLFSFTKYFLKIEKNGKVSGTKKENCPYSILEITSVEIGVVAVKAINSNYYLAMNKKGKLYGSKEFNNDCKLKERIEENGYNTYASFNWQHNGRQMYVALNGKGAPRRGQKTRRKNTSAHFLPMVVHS

[16] = system: glycogen synthase kinase-3 (GSK3A per assay name; protocol says GSK3B); assay: compounds binding glycogen synthase kinase-3 – biochemical, small-molecule microarray, 635 nm fluorescence, GSK3A, primary screen (AID 1103); details: fluorescence 635 nm, higher = more signal; further: the record names both GSK3A and GSK3B
[17] = molecular target: Epidermal growth factor receptor (Homo sapiens) (UniProt P00533); assay: compounds binding epidermal growth factor receptor – biochemical, small-molecule microarray, 635 nm fluorescence, primary screen (AID 1104); details: EGFR binding, higher = more signal;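 further: score merges 667 nm emission intensity with spot signal to noise over triplicate slides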
Chain of Epidermal growth factor receptor (Homo sapiens) (P00533 whole entry, looked up): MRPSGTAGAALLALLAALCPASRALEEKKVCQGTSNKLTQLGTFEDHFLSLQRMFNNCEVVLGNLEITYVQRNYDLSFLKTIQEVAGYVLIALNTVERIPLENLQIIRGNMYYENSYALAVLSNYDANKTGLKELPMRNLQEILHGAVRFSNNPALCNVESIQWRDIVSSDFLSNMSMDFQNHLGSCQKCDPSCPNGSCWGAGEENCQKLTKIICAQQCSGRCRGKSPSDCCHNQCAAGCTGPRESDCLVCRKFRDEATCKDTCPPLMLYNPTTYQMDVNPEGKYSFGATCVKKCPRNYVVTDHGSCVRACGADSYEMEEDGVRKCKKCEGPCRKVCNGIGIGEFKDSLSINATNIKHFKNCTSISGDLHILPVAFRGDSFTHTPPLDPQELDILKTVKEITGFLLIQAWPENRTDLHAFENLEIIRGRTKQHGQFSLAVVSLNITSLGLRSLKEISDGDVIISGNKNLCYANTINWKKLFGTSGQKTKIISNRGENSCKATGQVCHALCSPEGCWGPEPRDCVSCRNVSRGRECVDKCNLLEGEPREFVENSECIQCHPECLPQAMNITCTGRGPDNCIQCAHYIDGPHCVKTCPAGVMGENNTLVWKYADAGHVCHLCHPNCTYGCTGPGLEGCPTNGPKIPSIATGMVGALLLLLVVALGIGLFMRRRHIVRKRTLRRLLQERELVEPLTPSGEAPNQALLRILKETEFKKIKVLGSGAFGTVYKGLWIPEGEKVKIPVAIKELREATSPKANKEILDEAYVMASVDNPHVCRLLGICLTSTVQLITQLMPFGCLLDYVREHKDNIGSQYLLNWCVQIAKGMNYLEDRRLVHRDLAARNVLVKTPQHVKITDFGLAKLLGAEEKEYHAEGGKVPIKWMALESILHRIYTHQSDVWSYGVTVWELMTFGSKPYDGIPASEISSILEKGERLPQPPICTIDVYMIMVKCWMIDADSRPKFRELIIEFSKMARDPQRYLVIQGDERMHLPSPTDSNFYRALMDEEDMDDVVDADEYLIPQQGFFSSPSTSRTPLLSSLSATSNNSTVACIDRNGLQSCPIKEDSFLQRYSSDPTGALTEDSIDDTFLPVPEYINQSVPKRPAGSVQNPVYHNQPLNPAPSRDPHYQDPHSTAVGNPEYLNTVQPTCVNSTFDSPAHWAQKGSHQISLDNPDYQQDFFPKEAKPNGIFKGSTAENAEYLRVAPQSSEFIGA

[18] = molecular target: Follistatin-related protein 3 (Homo sapiens) (UniProt O95633); assay: compounds binding follistatin-related protein 3 – biochemical, small-molecule microarray, 635 nm fluorescence, primary screen (AID 1105); details: FSTL3 binding, higher = more signal;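 further: score merges emission near 667 nm and signal to noise per printed spot across three slides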
Chain of Follistatin-related protein 3 (Homo sapiens) (O95633 whole entry, looked up): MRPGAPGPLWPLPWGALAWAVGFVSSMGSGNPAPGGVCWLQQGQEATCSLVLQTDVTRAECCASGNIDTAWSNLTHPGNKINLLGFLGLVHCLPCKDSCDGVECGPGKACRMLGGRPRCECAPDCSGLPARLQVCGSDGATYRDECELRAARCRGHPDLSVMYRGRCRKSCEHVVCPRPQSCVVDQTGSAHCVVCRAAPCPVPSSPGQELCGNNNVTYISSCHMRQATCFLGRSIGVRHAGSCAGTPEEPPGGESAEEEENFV

[19] = molecular target: Dickkopf-related protein 1 (Homo sapiens) (UniProt O94907); assay: small molecules binding DKK1 protein – biochemical, small-molecule microarray, 635 nm fluorescence scan, primary screen (AID 1106); details: higher = more signal;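 further: score merges emission near 667 nm with signal to noise over three replicate slides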
Chain of Dickkopf-related protein 1 (Homo sapiens) (O94907 whole entry, looked up): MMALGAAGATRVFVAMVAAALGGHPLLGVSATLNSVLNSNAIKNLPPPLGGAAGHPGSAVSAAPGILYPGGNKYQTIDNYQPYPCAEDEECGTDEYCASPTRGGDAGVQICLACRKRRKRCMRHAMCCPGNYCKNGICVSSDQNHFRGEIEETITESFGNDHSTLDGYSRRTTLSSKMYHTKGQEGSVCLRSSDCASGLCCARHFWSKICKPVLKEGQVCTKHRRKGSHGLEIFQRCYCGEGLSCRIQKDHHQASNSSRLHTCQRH

[20] = system: Inhibin beta A chain (activin A); assay: small molecules binding activin A – biochemical, small-molecule microarray, 635 nm fluorescence scan, primary screen (AID 1107); details: INHBA, higher = more signal;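 further: mouse activin A protein probed at 4.33 µg/mL on printed slides; score merges bound-protein fluorescence near 667 nm with spot signal-to-noise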

Row | SMILES | composite z-score [1] | z-score [2] | z-score [3] | z-score [4] | composite z-score [5] | z-score [6] | composite z-score [7] | composite z-score [8] | composite z-score [9] | composite z-score [10] | composite z-score [11] | composite z-score [12] | composite z-score [13] | z-score [14] | composite z-score [15] | composite z-score [16] | composite z-score [17] | composite z-score [18] | composite z-score [19] | composite z-score [20]
1 | CCCCC(O)C1C=CC2C(=O)N(c3ccccc3)C(=O)C2N1Nc1ccccc1 (stereo not given) | 0.24 | 0.102 (inactive) | -1.32 (inactive) | 1.77 (inactive) | 2.93 | -0.193 (inactive) | -0.0355 | -0.422 | 0.452 | -0.153 | 0.664 | 0.696 | 0.91 | 0.759 (inactive) | 0.564 | -0.501 | -0.633 | -0.293 | -0.699 | 1.16
2 | CCCNC(=O)[C@@]1(Sc2ccc(C)cc2)CC(=O)N(Cc2ccccc2Cl)[C@@H]1c1ccc(CO)cc1I | 0.16 | -1.17 (inactive) | -3.81 (inactive) | 1.82 (inactive) | 2.08 | 0.545 (inactive) | 0.328 | -1.24 | -0.502 | -0.267 | 0.958 | 0.147 | 0.864 | -0.766 (inactive) | -0.87 | -0.51 | -1.49 | -1.14 | -1.54 | 0.472
3 | COc1cc(OC)c(C(O)C2C=CC3C(=O)N(c4ccccc4)C(=O)C3N2Nc2ccc(C(C)C)cc2)cc1Br (stereo not given) | 1.48 | -0.0401 (inactive) | 1.09 (inactive) | -0.323 (inactive) | 3.55 | 0.315 (inactive) | 0.136 | -0.276 | 1.05 | 0.582 | 0.891 | 0.671 | 0.605 | -0.603 (inactive) | 0.909 | 1.3 | 0.21 | 0.839 | 0.245 | 0.735
4 | COC(=O)[C@@]1(Cc2ccc(F)cc2)[C@H]2c3cc(C(=O)N4CCCC4)n(Cc4ccccn4)c3C[C@H]2CN1C(=O)c1ccccc1 | 0.159 | 0.269 (inactive) | -0.289 (inactive) | 0.856 (inactive) | 3.32 | -1.76 (inactive) | 0.361 | -0.108 | 0.841 | 0.33 | 0.919 | 0.757 | 1.08 | -1.88 (inactive) | 0.426 | 0.453 | 0.214 | 0.156 | -0.398 | 0.855
5 | COC(=O)[C@@]1(Cc2ccccc2)[C@H]2c3cc(C(=O)N(C)C)n(CCO)c3C[C@H]2CN1C(=O)c1ccccc1 | 0.805 | 0.136 (inactive) | 0.612 (inactive) | 0.26 (inactive) | 4.04 | -0.508 (inactive) | 0.381 | -0.779 | 1.02 | 0.418 | 0.621 | 1.25 | 1.21 | 0.395 (inactive) | 0.909 | 0.594 | -0.745 | -0.181 | -0.994 | -0.206
6 | O=C1C[C@@](C(=O)NC2CC2)(c2ccc([N+](=O)[O-])cc2)[C@@H](c2ccc(CO)cc2)N1C1CCCCC1 | 1.52 | -1.19 (inactive) | -2.19 (inactive) | -2.54 (inactive) | 3.12 | 0.778 (inactive) | -0.0139 | 1.74 | 1.07 | -0.0828 | 1.68 | 0.0035 | 0.49 | -0.975 (inactive) | 1.5 | 0.808 | 0.359 | 1.32 | 0.517 | 0.357
7 | CCCC[C@H]1C[C@@H]1[C@@H]1N(C(C)=O)[C@H](c2cccc(OC)c2)CC12CC2 | -0.383 | -0.872 (inactive) | -8.39 (active) | -1.82 (inactive) | 0.755 | -0.563 (inactive) | 0.116 | -0.502 | -0.27 | 0.0192 | -0.497 | 0.692 | 0.878 | -1.86 (inactive) | 0.0847 | 0.114 | -0.0128 | 0 | -0.556 | 0.596
8 | COc1ccc(C(O)C2C=CC3C(=O)NC(=O)C3N2Nc2ccc(Cl)cc2Cl)c2ccccc12 (stereo not given) | 1.01 | -10.5 (active) | -2.63 (inactive) | 0.126 (inactive) | 2.98 | -0.708 (inactive) | -0.279 | -0.494 | 1.05 | -0.176 | 0.828 | 0.913 | 1.15 | -0.744 (inactive) | 0.0892 | 0.15 | -0.582 | 0.483 | -0.284 | 1.14
9 | CC(C)C[C@@H]1NC(=O)[C@@H]2C[C@H](C(=O)NCCCCCCNC(=O)CS)[C@H](c3cccc(OCCO)c3)N2C1=O | 1.54 | 0.509 (inactive) | 0.679 (inactive) | 1.52 (inactive) | 2.84 | -0.616 (inactive) | -0.0124 | 1.66 | 1.02 | 0.0618 | 1.65 | -0.0594 | 0.237 | -0.356 (inactive) | 1.31 | 1.29 | 0.876 | 1.52 | 1.4 | 0.626
10 | COCCCNC(=O)[C@@]1(CCC(=O)OC(C)(C)C)COC(c2ccc(OCCCO)cc2)=N1 | 1.59 | -0.649 (inactive) | 0.132 (inactive) | -2.07 (inactive) | 3.51 | 0.488 (inactive) | -0.0906 | 0.337 | 0.571 | -0.13 | 1.64 | 0.117 | 0.523 | -1.09 (inactive) | 0.693 | 0.986 | -0.106 | 0.219 | -0.0833 | 0.64
